The other results are listed elsewhere or left out. No count for the full screen is at hand.
B1: HC2182 (peptide)
chain: CAEQVTSTWVAGNASASA
B2: HC2057 (peptide)
chain: CAVVCCSSSYAGNASASA
B3: FS-1231 (peptide)
chain: CALPRRPARSAGNASASA
B4: FS-1447 (peptide)
chain: CADLGRPARSAGNASASA
B5: FS-150 (peptide)
chain: CAVPRRPARAAGNASASA
B6: FS-1499 (peptide)
chain: CAVKPRPARSAGNASASA
B7: FS-2711 (peptide)
chain: CARLRKQARAAGNASASA
B8: HC1128 (peptide)
chain: CAVPESDAAAAGNASASA
B9: HC1376 (peptide)
chain: CAVTPCAAEEAGNASASA
B10: FS-1949 (peptide)
chain: CARFPRTWWQAGNASASA
B11: HC2058 (peptide)
chain: CAVVCCSTSYAGNASASA
B12: FS-2139 (peptide)
chain: CARFPRAAHPAGNASASA
B13: HC2049 (peptide)
chain: CAVVCCSYSYAGNASASA
B14: HC108 (peptide)
chain: CAVVCCMMSYAGNASASA
B15: FS-2986 (peptide)
chain: CARLDRSYSYAGNASASA
B16: FS-2923 (peptide)
chain: CARFKRQTSYAGNASASA
B17: HC2579 (peptide)
chain: CASTPCSAHPAGNASASA
B18: FS-2924 (peptide)
chain: CARFPRAYSYAGNASASA

Target: furin, P09958
Assay: furin cleavage Z-score vs untreated control; higher = more cleavage, active = 3.5 or more, inactive = 1 or less, 8 variable residues between constant flanks
Summary of the method: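 Read counts from sequencing released DNA gave abundance for each bead-bound 8-mer peptide–cDNA fusion cut by purified furin over 7.5, 15 or 30 min. The cleavage Z-score compares log counts with furin-free reactions after lowess adjustment and median absolute deviation scaling.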
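Also: purified furin at 1:10 enzyme:substrate in 50 mM HEPES pH 7.5.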

Sequence of furin, P09958 (P09958 whole entry): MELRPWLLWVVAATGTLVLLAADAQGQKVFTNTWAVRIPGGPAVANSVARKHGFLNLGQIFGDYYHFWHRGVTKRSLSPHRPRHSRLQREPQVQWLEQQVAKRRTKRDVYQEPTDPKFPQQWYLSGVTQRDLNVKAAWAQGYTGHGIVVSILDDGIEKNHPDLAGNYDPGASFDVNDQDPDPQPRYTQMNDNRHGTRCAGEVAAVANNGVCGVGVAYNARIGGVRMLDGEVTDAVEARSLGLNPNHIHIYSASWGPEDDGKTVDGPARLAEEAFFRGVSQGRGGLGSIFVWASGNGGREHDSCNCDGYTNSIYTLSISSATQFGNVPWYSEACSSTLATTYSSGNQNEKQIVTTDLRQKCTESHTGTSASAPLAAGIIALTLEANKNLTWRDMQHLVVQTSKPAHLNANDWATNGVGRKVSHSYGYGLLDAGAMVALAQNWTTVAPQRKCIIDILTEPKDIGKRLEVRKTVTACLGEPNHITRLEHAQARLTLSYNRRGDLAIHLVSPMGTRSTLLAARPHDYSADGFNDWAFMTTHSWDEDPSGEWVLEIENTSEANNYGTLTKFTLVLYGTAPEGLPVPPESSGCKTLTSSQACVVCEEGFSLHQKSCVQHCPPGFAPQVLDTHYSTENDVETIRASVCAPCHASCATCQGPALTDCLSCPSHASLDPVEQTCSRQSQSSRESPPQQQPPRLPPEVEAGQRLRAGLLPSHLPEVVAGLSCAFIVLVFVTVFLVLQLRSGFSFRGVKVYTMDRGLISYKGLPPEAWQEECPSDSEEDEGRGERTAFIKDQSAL

Sequence	furin cleavage Z-score (7.5 min)	furin cleavage Z-score (15 min)	furin cleavage Z-score (30 min)
B1	1.33	-1.99 (inactive)	0.572 (inactive)
B2	0.153 (inactive)	-0.457 (inactive)	-1.02 (inactive)
B3	5.68 (active)	6.25 (active)	4.95 (active)
B4	-0.204 (inactive)	-0.114 (inactive)	1.88
B5	9.11 (active)	8.34 (active)	7.62 (active)
B6	10.9 (active)	11.1 (active)	7.25 (active)
B7	0.606 (inactive)	1.95	3
B8	-0.849 (inactive)	-1.42 (inactive)	-1.68 (inactive)
B9	-0.828 (inactive)	-1.48 (inactive)	-0.78 (inactive)
B10	0.217 (inactive)	-0.0617 (inactive)	0.886 (inactive)
B11	1.72	0.804 (inactive)	2.04
B12	3.15	2.75	4.11 (active)
B13	0.949 (inactive)	0.0975 (inactive)	-1.13 (inactive)
B14	0.208 (inactive)	0.787 (inactive)	1.59
B15	0.288 (inactive)	-0.0412 (inactive)	-1.47 (inactive)
B16	8.28 (active)	8.05 (active)	8.39 (active)
B17	-0.671 (inactive)	0.373 (inactive)	0.672 (inactive)
B18	-0.296 (inactive)	0.732 (inactive)	4.36 (active)

— the supplement of paper PMC3545927
